Only some compounds are listed: those with a hit (about 4.3% of all), similar ones and a draw of the others.
FAS-TE inh: inhibitors of human fatty acid synthase thioesterase domain. recombinant FAS-TE, OMFH fluorogenic substrate, fluorescence endpoint. inhibition, % at 15 µM. P49327. 360,000 tested, 0.67% active. AID 602261;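 active = compounds whose normalised, plate-corrected inhibition of enzyme fluorescence in the single-dose primary screen is 50% or more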
NR3A LBD binder: NR3A (human) ligand-binding domain modulation; 340,000 tested, 2.5% active; Tm shift relative to glycine control, % at 25 µM; NR3A LBD differential scanning fluorimetry, Tm shift; 0% = protein alone, 100% = glycine-bound protein;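 active = melting temperature shift of at least 10% of the positive control shift, at one fixed dose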
rCAG binder: r(CAG) repeat RNA binding. 370,000 tested, 1.3% active. inhibition, % at 3 µM. TO-PRO-1 dye displacement fluorescence;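 active = inhibition above the plate cutoff, the mean of all test compounds on that plate plus 3 SD, cut at about 35% in these data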;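 note: higher means more dye released from RNA so lower well fluorescence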
NadD block: blocks S. aureus nicotinate mononucleotide adenylyltransferase. purified NadD enzyme, colorimetric absorbance read-out. inhibition, % at 20 µM. 360,000 tested, 0.78% active; in the data active = inhibition above about 26%
Large screens that a line does not name were inactive.

COC(=O)C1=C(C)N(Cc2ccc(Cl)cc2)C(=S)NC1c1ccc(Br)cc1 (centres undefined)	none (no result: FAS-TE inh, NR3A LBD binder, NadD block)
C[C@@H]1COc2cc(Br)ccc2S(=O)(=O)N1Cc1cn(Cc2ccc(C(F)(F)F)cc2)nn1	none (no result: FAS-TE inh, NR3A LBD binder, NadD block)
O=C(/C(N=Nc1cccc(C(F)(F)F)c1)=C(/O)c1cccs1)C(F)(F)F	NR3A LBD binder 17
Nn1c(SCc2cccc3ccccc23)nnc1-c1cc(-c2ccc(F)cc2)n[nH]1	none (no result: FAS-TE inh, NR3A LBD binder, NadD block)
COC(=O)[C@]12C[C@H](CC(=O)N3CCOCC3)C(=O)N(Cc3ccc4c(c3)OCO4)C1=C[C@H](C(C)(C)C)O[C@@H]2C	none (no result: FAS-TE inh, NR3A LBD binder, NadD block)
Cc1ccc(Oc2ccc(C(=O)NC3CCSC3=O)cn2)cc1 (centres undefined)	NR3A LBD binder 11
CCc1ccc(CN(C)CC(=O)Nc2ccccc2[N+](=O)[O-])cc1	NR3A LBD binder 19
CN(CC(=O)Nc1cccc(F)c1)C(=O)c1cn(-c2ccccc2)nc1-c1ccc(Cl)cc1	NR3A LBD binder 27
COc1ccc(NC2CCCN(C(=O)c3ccc(C(C)=O)cc3)C2)cc1 (centres undefined)	none
Cc1cc(NC(=O)c2ccc(NC(=O)C3CCCO3)cc2)ccc1Br (centres undefined)	NR3A LBD binder 11
COc1ccc(Cl)cc1C(=O)Nc1ccc2c(c1)OCO2	NR3A LBD binder 28
Cc1cc(C(=O)CSc2nnc(N)s2)c(C)n1Cc1ccco1	none
O=c1c2ccccc2oc2ccc(-c3ccc4cc[nH]c4c3)cc12	NR3A LBD binder 26 (no result: rCAG binder)
COc1ccc(-c2ccnc(SCC(=O)c3ccc(OC)c(OC)c3)n2)cc1	NR3A LBD binder 14.4
Oc1ccc(C=NNc2nc3ccccc3s2)c(O)c1	NR3A LBD binder 38
COc1cc(OC)cc(C(=O)Nc2ccc(-n3cnnn3)c(C)c2)c1	none
COC(=O)c1sc(-c2ccc(Cl)cc2)cc1NC(=O)CSCC(=O)O	none
Cc1c(CC(=O)O)c(=O)oc2cc3oc4c(c3cc12)CCCC4	none
CN1CCN(c2cc(N3CCN(C(=O)c4ccco4)CC3)c3c4c(onc24)-c2ccccc2C3=O)CC1	NadD block 34.1 (no result: rCAG binder)
O=C(Nc1ccncc1)Nc1ccc(F)c(Cl)c1	none
O=C1OCC2=Nc3cccc4cccc(c34)N12	none (no result: FAS-TE inh, NR3A LBD binder, NadD block)
Cc1ccc(NC(=O)c2ccc3c(c2)OCO3)cc1Cl	NR3A LBD binder 17
CCCCCCc1c(C)c2ccc(OCC(=O)N3CCC[C@H]3C(=O)O)c(C)c2oc1=O	rCAG binder 41.5
C=CCN1c2ccccc2[C@]23C[C@@H](C(=O)OC)N(C(=O)c4cc(C)oc4C)C2=NC(C(=O)OC)=C(C(=O)OC)[C@H]13	none (no result: FAS-TE inh, rCAG binder, NadD block)
CCCCNC(=O)C[C@@H]1C(=O)N(Cc2ccc(OC)cc2)C2=CCN(C(=O)OC(C)(C)C)C[C@]21C(=O)OCC	none (no result: FAS-TE inh, NR3A LBD binder, NadD block)
N/C(Cc1ccc([N+](=O)[O-])cc1)=N\OC(=O)c1ccc(Br)cc1	none
Cc1ccccc1/C=N/NC(=O)c1ccc(-n2cnnn2)cc1	NR3A LBD binder 30
CCCCCCC(C)OC(=O)Nc1cccc2ccccc12 (centres undefined)	NR3A LBD binder 10.3
COC(=O)C[C@H]1c2ccc(C(F)(F)F)cc2S(=O)(=O)N1Cc1ccccc1	NR3A LBD binder 13
CCCn1c(SCC#N)nc2c(c1=O)C1(CCCC1)Cc1ccccc1-2	none
Cc1nc2cc(NC(=O)c3ccc([N+](=O)[O-])s3)ccc2s1	NR3A LBD binder 24
C[C@H]1CN(c2ccc(N3CCNC[C@@H]3C)cc2C#N)CCN1Cc1ccccc1	none (no result: FAS-TE inh, NR3A LBD binder, NadD block)
Cc1nc(-c2cccc(NC(=O)c3ccc(Br)o3)c2)cs1	none
O=C(N/N=C/C=C/c1ccccc1[N+](=O)[O-])c1ccncc1	none
CC(C)(C)c1cc(-c2csc(Nc3ccccc3)[n+]2Cc2ccc(C(=O)O)cc2)cc(C(C)(C)C)c1O	NadD block 66 (no result: rCAG binder)
Cc1cc(C(=O)CN2C(=O)NC3(CCCc4sccc43)C2=O)c(C)n1-c1ccccc1 (centres undefined)	NR3A LBD binder 14.8
COc1ccc(OC)c(/C=C2\S/C(=N/NC(=O)c3ccc4ccccc4c3)NC2=O)c1	NR3A LBD binder 17, NadD block 70
O=C(OCc1ccc(COC(=O)c2ccc(O)cc2)cc1)c1ccc(O)cc1	NR3A LBD binder 21 (no result: rCAG binder)
CC(C)C[C@H]1CN([C@@H](Cc2ccccc2)CN2CCC[C@@H]2CN2C(=O)C(=O)NC[C@@H]2Cc2ccc(O)cc2)C(=O)C(=O)N1CC1CCCCCC1	none (no result: NR3A LBD binder)
COc1ccc(S[C@]2(C(=O)N3CCN(c4ncccn4)CC3)CC(=O)N(c3ccsc3)[C@@H]2c2ccc(OC)cc2)cc1	none (no result: FAS-TE inh, NR3A LBD binder, NadD block)
Cc1ccc(S(=O)(=O)N2CCOCC2)cc1C(=O)Nc1ccc(C(N)=O)cc1	none
Cc1cc2oc(=O)cc(CN3CCN(C/C=C/c4ccccc4)CC3)c2cc1O	none (no result: NR3A LBD binder)
COc1cc(/C=N/NC(=O)CCN2CCN(C)CC2)cc2c1OCO2	NR3A LBD binder 11.1
C[C@H](O)[C@@H]1C(=O)N2CCc3c([nH]c4cccc(-c5ccccc5)c34)[C@@H]2C[C@@H]1N(C)C(=O)C1CCCCC1	none (no result: FAS-TE inh, NR3A LBD binder, NadD block)
CCCC(=O)Nc1cccc(-c2cn3cccnc3n2)c1	none
Cc1nc(-c2ccc(NC(=O)c3ccc(Br)o3)cc2)cs1	NR3A LBD binder 20
CCOC(=O)[C@@]12CCCC=C1N(CCc1ccc(Cl)cc1)C(=O)[C@H]2CC(=O)NCc1ccc(C)o1	none (no result: FAS-TE inh, NR3A LBD binder, NadD block)
Cc1cccc(C)c1NC(=O)CN1C(=O)S/C(=C\c2cccn2-c2cccc(C(=O)O)c2)C1=O	none
O=C(CSc1ccc(Cl)cc1)Nc1ccc(N2CCN(c3ccccc3)CC2)c(F)c1	NR3A LBD binder 19.4
Cc1noc(C)c1S(=O)(=O)N1CCCc2nc(-c3ccc(Br)cc3)ccc21	none (no result: FAS-TE inh, NR3A LBD binder, NadD block)
COc1ccc(NC(=O)CC2C(=O)N(c3ccc(Cl)cc3)C(=S)N2CCc2ccncc2)cc1 (centres undefined)	NR3A LBD binder 10 (no result: rCAG binder)
C[C@]12C(=O)N(c3cccc(Cl)c3)C(=O)N1[C@H]1c3ccccc3OC[C@@H]1[C@H]2c1ccccc1	FAS-TE inh 76 (no result: rCAG binder)
O=C(Nc1ccc(Cl)cc1)Nc1ccccc1C(=O)N1CCCC1	none (no result: FAS-TE inh, NR3A LBD binder, NadD block)
CC(C)(C)OC(=O)/C=C/[C@@H](CC1CCCC1)Sc1ccc(C(C)(C)C)cc1	none (no result: FAS-TE inh, NR3A LBD binder, NadD block)
CNC(=S)n1cnc(N)n1	NR3A LBD binder 12.1
COc1cccc(Nc2nc(-c3ccc(O)cc3)cs2)c1	NR3A LBD binder 23
O=C(NNC(=O)c1cccc2ccccc12)c1ccc(Cl)cc1Cl	NR3A LBD binder 23.4
C[C@H]1c2cccc(O)c2C(O)=C2C(=O)[C@]3(O)C(O)=C(C(N)=O)C(=O)[C@@H](N(C)C)[C@@H]3[C@@H](O)[C@@H]21	none (no result: rCAG binder)
COC(=O)C1=C(C)N(Cc2ccccc2C(F)(F)F)C(=NCc2ccc(C(F)(F)F)cc2)NC1c1cccc(Cl)c1 (centres undefined)	none (no result: FAS-TE inh, NR3A LBD binder, NadD block)
N/C(=N\OC(=O)c1ccccc1Br)c1cccc([N+](=O)[O-])c1	none
COc1cccc(C(=O)N=c2sc3c(C)ccc(OC)c3n2C)c1	NR3A LBD binder 12
COc1ccc(OCCn2nnc(-c3ccc(Cl)cc3)n2)cc1	NR3A LBD binder 15
C[C@@H]1OC(C2CCCCC2)N(C)[C@H]2C[C@H]3c4[nH]c5c(-c6ccc7c(c6)OCO7)cccc5c4CCN3C[C@@H]12 (some centres undefined)	none (no result: FAS-TE inh, NR3A LBD binder, NadD block)
O=C(NC1CCCC1)c1cccc2c1C(=O)c1ccc(/C=C/c3ccccc3)cc1S2(=O)=O	none
CCOC(=O)c1[nH]c2ccc(OC)cc2c1NC(=S)N1CCN(c2ccccc2)CC1	none
O=[N+]([O-])c1cccc(-c2ccc(/C=N/NC(=S)Nc3ccccc3)o2)c1	NR3A LBD binder 14.8
